Source: the supplement of paper PMC11006884
The full data set covers some 6,500 targets. This sample favours those with a hit. About 2% of all pairs of compound and target were hits.

Sequence of UniProt P78347 (P78347 whole entry, looked up): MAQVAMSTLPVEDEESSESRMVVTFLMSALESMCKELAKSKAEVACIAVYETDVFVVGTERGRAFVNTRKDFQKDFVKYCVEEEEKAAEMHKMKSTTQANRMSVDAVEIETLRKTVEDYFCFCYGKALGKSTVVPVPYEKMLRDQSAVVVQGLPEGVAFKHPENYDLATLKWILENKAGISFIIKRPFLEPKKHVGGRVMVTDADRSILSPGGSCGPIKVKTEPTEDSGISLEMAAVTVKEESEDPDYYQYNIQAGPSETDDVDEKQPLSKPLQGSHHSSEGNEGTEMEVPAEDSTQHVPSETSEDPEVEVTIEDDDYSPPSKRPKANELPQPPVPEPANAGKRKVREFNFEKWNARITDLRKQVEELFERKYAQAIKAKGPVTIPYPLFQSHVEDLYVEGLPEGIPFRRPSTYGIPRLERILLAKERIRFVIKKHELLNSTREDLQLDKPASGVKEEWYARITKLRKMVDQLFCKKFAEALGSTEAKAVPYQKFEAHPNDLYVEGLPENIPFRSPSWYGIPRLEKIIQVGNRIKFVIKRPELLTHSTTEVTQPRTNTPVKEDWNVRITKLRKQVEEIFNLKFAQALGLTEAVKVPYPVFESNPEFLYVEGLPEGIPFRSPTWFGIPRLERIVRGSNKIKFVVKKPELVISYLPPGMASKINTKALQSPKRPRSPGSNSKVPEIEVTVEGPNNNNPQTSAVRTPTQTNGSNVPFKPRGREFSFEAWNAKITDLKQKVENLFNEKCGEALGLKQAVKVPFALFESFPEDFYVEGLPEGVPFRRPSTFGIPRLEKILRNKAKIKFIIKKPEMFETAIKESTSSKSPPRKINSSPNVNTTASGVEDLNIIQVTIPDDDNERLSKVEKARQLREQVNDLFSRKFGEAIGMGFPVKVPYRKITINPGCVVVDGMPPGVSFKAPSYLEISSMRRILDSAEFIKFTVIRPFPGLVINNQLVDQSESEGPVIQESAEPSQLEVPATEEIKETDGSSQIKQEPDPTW
Sequence of UniProt Q00839 (Q00839 whole entry, looked up): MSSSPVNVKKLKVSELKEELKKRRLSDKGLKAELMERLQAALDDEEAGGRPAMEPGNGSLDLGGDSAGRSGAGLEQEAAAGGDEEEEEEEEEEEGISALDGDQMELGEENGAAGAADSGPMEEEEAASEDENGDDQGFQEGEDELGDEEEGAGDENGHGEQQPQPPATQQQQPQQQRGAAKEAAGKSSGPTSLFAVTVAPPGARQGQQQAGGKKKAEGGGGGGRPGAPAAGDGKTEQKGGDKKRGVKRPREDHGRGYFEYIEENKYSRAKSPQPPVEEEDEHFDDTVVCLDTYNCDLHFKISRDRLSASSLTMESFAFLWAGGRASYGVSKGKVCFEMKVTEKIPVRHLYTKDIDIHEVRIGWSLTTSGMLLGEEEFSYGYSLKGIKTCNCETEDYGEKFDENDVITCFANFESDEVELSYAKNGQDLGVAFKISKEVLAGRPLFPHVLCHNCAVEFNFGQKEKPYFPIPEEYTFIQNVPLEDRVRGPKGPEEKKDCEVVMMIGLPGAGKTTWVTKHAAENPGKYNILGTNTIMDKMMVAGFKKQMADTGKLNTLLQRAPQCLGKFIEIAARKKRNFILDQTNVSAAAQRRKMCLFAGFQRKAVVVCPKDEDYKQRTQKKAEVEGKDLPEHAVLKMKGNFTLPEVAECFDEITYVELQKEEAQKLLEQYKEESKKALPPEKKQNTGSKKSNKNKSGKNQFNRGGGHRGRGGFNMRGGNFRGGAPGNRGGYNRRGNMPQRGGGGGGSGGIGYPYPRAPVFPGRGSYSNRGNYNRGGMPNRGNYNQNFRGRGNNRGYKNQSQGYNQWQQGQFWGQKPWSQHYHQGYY
Sequence of UniProt Q05639 (Q05639 whole entry, looked up): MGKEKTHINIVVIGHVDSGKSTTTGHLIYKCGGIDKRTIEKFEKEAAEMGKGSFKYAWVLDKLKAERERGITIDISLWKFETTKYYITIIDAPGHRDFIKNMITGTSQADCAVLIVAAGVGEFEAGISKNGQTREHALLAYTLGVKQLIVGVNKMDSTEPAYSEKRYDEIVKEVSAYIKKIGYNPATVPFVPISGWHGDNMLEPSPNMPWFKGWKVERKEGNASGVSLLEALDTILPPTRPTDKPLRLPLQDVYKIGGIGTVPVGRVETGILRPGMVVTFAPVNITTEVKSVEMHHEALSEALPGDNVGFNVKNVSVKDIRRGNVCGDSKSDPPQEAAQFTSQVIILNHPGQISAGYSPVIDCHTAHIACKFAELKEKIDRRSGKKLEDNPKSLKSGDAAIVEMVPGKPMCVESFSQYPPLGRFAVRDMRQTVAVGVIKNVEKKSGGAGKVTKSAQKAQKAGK
Sequence of UniProt P53992 (P53992 whole entry, looked up): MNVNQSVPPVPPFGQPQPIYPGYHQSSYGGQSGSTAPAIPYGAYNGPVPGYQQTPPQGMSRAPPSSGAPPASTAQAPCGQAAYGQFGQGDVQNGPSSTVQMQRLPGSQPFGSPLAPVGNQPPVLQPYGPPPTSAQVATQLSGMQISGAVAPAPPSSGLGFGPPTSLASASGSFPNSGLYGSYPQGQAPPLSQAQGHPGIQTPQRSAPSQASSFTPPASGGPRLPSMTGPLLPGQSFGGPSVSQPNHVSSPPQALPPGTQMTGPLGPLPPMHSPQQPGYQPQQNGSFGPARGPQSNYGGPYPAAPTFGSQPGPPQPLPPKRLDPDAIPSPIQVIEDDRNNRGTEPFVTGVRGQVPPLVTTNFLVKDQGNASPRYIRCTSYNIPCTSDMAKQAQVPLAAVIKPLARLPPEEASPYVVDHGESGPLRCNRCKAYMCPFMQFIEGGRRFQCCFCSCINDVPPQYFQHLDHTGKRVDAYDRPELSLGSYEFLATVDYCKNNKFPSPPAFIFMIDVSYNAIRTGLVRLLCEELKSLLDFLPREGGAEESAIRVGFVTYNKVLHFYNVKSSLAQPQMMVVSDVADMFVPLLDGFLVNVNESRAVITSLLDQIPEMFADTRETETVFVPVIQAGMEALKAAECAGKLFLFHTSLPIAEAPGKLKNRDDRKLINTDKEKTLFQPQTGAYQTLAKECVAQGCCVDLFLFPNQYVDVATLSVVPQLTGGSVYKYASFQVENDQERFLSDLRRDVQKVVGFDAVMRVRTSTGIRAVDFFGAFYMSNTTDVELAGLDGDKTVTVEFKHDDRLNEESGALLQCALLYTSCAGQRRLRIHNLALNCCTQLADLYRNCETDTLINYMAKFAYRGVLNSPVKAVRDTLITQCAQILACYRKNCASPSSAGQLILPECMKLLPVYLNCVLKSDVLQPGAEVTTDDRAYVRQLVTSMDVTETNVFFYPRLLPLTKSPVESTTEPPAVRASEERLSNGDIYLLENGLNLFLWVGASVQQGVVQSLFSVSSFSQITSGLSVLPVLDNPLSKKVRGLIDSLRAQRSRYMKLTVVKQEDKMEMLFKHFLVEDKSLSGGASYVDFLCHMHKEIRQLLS
Sequence of UniProt Q15398 (Q15398 whole entry, looked up): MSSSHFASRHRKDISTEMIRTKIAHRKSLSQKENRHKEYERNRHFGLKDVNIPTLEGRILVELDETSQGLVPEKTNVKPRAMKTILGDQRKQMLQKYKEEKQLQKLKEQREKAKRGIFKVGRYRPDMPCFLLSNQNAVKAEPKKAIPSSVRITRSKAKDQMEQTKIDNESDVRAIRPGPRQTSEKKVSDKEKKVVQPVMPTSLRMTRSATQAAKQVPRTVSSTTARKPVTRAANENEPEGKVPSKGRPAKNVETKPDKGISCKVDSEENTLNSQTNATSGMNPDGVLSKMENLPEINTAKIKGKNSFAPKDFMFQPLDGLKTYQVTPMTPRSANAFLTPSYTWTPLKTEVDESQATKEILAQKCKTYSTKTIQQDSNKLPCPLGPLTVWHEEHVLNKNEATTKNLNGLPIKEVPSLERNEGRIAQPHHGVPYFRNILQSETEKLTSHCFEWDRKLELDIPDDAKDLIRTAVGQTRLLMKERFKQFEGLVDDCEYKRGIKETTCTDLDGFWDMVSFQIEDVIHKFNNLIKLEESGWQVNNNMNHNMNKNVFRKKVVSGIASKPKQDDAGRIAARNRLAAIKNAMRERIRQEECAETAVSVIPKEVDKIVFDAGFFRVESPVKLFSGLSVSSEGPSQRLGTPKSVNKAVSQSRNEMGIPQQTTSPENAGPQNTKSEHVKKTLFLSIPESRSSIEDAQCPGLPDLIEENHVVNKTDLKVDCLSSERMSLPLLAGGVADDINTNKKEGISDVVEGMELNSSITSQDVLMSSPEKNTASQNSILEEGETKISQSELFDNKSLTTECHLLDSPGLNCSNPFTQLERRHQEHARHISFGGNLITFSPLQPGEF
Sequence of UniProt Q14166 (Q14166 whole entry, looked up): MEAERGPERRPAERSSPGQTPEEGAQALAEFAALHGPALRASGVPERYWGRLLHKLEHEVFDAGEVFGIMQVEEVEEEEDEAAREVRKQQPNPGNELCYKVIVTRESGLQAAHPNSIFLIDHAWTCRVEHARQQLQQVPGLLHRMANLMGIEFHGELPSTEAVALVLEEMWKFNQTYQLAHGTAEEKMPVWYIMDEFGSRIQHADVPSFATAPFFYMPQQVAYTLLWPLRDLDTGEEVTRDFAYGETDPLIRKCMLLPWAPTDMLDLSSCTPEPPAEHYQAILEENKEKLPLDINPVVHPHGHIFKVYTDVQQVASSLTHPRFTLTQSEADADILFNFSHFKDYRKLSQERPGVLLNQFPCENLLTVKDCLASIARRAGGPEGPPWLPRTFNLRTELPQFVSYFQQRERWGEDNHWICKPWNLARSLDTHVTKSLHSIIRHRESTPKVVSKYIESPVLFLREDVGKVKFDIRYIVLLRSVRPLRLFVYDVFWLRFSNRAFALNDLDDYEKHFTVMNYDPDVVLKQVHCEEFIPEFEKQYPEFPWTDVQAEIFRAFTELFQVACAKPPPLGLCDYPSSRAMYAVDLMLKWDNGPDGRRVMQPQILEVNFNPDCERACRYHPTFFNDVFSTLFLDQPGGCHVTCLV

What follows are targets tested with COC(=O)C#Cc1ccccc1 [methyl 3-phenylpropiolate] (assay: log2 ratio of iodoacetamide-alkyne labeling of the cysteine site, DMSO over compound (competition); higher = stronger covalent engagement of the cysteine by the compound, active = 1 or more). Conditions: 500 µM; treatment time 1 h; system: HEK293T cell lysate.
Procedure, shortened: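 The log2 competition ratio per cysteine is defined as mean reporter intensity in control channels over mean reporter intensity in compound channels. Lysate from HEK293T cells (2 mg/mL) received electrophile (500 µM) or vehicle for 1 h at ambient temperature, followed by iodoacetamide alkyne for 1 h. Samples were clicked to sCIP-TMT reagents, pooled, trypsin-digested overnight at 37 °C, streptavidin-enriched, acid-eluted and run on Orbitrap Eclipse LC-MS/MS with FAIMS, with quantification in FragPipe. Three replicates with duplicate channels were used, and any cysteine quantified in only one replicate was excluded.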
In the case of MDC1 C1742 (UniProt Q14676), the “log2 ratio of iodoacetamide-alkyne labeling” value (from here on “log2 ratio”) was 0.0644 (inactive). For COASY C144 (UniProt Q13057), the “log2 ratio” value was 1.16 (active). In the case of EEF1A2 C326 (UniProt Q05639), the “log2 ratio” value was 0.25 (inactive). In the case of NUBP1 C25 (UniProt P53384), the “log2 ratio” value was 2.24 (active). In the case of UniProt P55072_C209, the “log2 ratio” value was 0.132 (inactive). With NCAPD2 C1249 (UniProt Q15021) the “log2 ratio” value was 0.179 (inactive). For SEC24C C433 (UniProt P53992), the “log2 ratio” value was 1.1 (active). In the case of PPP5C C11 (UniProt P53041), the “log2 ratio” value was 0.16 (inactive). NFKB2 C57 (UniProt Q00653) was tested, and the “log2 ratio” value was 1.24 (active). With FOXK1 C439 (UniProt P85037) the “log2 ratio” value was 0.622 (inactive). With CDC20 C364 (UniProt Q12834) the “log2 ratio” value was 1.22 (active). For SMC1A C987 (UniProt Q14683), the “log2 ratio” value was 0.473 (inactive). In the case of STX5 C68 (UniProt Q13190), the “log2 ratio” value was 0.4 (inactive). In the case of UniProt P83731_C6, the “log2 ratio” value was 0.668 (inactive). PITRM1 C780 (UniProt Q5JRX3) was tested, and the “log2 ratio” value was 0.31 (inactive). For LRRFIP1 C14 (UniProt Q32MZ4), the “log2 ratio” value was 0.0967 (inactive). For GTF2I C80 (UniProt P78347), the “log2 ratio” value was 0.0358 (inactive). UniProt P84103_C6 was tested, and the “log2 ratio” value was 0.422 (inactive). For UniProt P62244_C72, the “log2 ratio” value was 0.177 (inactive). LLGL1 C1059 (UniProt Q15334) was tested, and the “log2 ratio” value was 0.241 (inactive). For HNRNPU C497 (UniProt Q00839), the “log2 ratio” value was 0.211 (inactive). For DOCK11 C409 (UniProt Q5JSL3), the “log2 ratio” value was -0.0544 (inactive). With CAP1 C93 (UniProt Q01518) the “log2 ratio” value was 0.152 (inactive). For AKAP12 C1399 (UniProt Q02952), the “log2 ratio” value was 1.16 (active). In the case of BMS1 C725 (UniProt Q14692), the “log2 ratio” value was 1.27 (active). LLGL1 C697 (UniProt Q15334) was tested, and the “log2 ratio” value was 0.999 (inactive). In the case of AKAP13 C683 (UniProt Q12802), the “log2 ratio” value was 0.255 (inactive). With TTLL12 C126 (UniProt Q14166) the “log2 ratio” value was -0.117 (inactive). GEN1 C668 (UniProt Q17RS7) was tested, and the “log2 ratio” value was 0.0186 (inactive). With DYNC1H1 C1977 (UniProt Q14204) the “log2 ratio” value was 0.124 (inactive). ERCC6L C356 (UniProt Q2NKX8) was tested, and the “log2 ratio” value was 0.193 (inactive). With MTA1 C512 (UniProt Q13330) the “log2 ratio” value was 0.481 (inactive). In the case of USP14 C415 (UniProt P54578), the “log2 ratio” value was -0.369 (inactive). In the case of DLGAP5 C129 (UniProt Q15398), the “log2 ratio” value was 1.38 (active). For UniProt Q12905_C37, the “log2 ratio” value was 0.0335 (inactive).
